The campaign covered roughly 69,000 compounds. About 8,600 (12%) showed an effect of 50% or more. The list comes from a sample in which strong results are over-represented; it also holds similar structures and randomly drawn compounds.

From ChEMBL document CHEMBL4513216, “Probing the Open Global Health Chemical Diversity Library for Multistage-Active Starting Points for Next-Generation Antimalarials” (ACS Infect Dis, 2020) come the findings set out here.

This assay relates to Plasmodium berghei. The assay is described as follows: Screen against P. berghei liver stage (PbLuc), transformed with Luciferase, at 10uM. It counts as functional, HepG2. The note with it: tested at 10 uM.
On to `CC(=O)N1CCC(c2cccc(Oc3ccccc3)n2)CC1`, for which the INHIBITION is given as 9.98%.

On to `CCSCCC(C)N(C)C(=O)c1ccc(C)o1` (stereo not drawn), for which the INHIBITION is recorded as 85.2%.

Consider `CC(=O)N1CCC2(C1)C(=O)N(CC1CC1)c1ccccc12` (stereo not drawn), for which the INHIBITION is -19.6%.

As for `CN(C)c1nc2c(c(N(C)Cc3n[nH]c4c3CCCC4)n1)CCNCC2`, the INHIBITION came to 70.2%.

Take `COc1cccc(OCC2CCCN(C(C)=O)C2)c1` (stereo not drawn): the INHIBITION is recorded as -20.9%.

As to `Cn1c(Cn2cccn2)nnc1C1CCN(Cc2ccccc2Cl)CC1`, the INHIBITION was found to be -10.9%.

As for `COc1ccc(NC(=O)N2CCC(c3nnc[nH]3)CC2)cc1C`, the INHIBITION came to 37.6%.

As for `CCC1CN(CC(=O)NCCN2CCCCC2)c2ccccc2S1` (stereo not drawn), the INHIBITION came out at 9.57%.

Turning to `Cc1ccc(CN2C[C@@H](OCc3csc(C)n3)[C@H]3COC[C@H]32)s1`, the INHIBITION was -14.4%.

With `O=C(Cc1csc(Cc2ccccn2)n1)NCCCN1CCCC1=O`, the INHIBITION came to 17.5%.

Consider `Cc1ncc(CN2CCOC(c3ccc(-c4ccccc4F)cn3)C2)s1` (stereo not drawn), for which the INHIBITION was 95.3%.

For the compound `Cc1cc(N(C)CCOc2ccccc2F)nc(N)n1`, the INHIBITION is 65.7%.

For `Cc1oncc1C(=O)N1CCC2(CCN(Cc3ccccn3)C2=O)C1` (stereo not drawn), the INHIBITION is listed as 25.1%.

Consider `Cc1ccc(CN2Cc3c(C(=O)N4CCN(C)CC4)nn(C)c3C2)s1`, for which the INHIBITION is listed as 3.25%.

Turning to `CNC(=O)[C@H]1C[C@@H]2CN(S(=O)(=O)c3ccc(F)cc3)C[C@@H]2N1C`, the INHIBITION is listed as 35.8%.

For the compound `Cc1cc(C)c(CNC(=O)NCC(O)c2cccc(F)c2)c(=O)[nH]1` (stereo not drawn), the INHIBITION came to 27.9%.

On to `CC1(C2CCN(CCCC(=O)O)CC2)CN(Cc2ccccc2)C(=O)O1` (stereo not drawn), for which the INHIBITION is 7.52%.

For `Cn1cc(S(=O)(=O)NCc2ccc(F)cc2)cn1`, the INHIBITION is reported as 24.175%.

As for `COc1ccccc1C1(C(=O)N2CCCC(c3cc(C)[nH]n3)C2)CC1` (stereo not drawn), the INHIBITION is -14.6%.

For the compound `Cc1cccc(C)c1NC(=O)c1cc(S(N)(=O)=O)c(C)o1`, the INHIBITION was determined as 52.7%.

Consider `CC(C)NC(=O)CNC(=O)c1csc(Cc2ccccc2F)n1`, for which the INHIBITION is reported as -20.6%.

As for `CN(Cc1ccco1)c1ccc(C(=O)NCCCc2ccccn2)cn1`, the INHIBITION is on record as 58.2%.

With `COc1cccc(OC)c1-c1c[nH]c(C)n1`, the INHIBITION is given as 1.56%.

As for `c1ccc(-c2ncc3c(n2)C2(CCN(c4ncccn4)C2)COC3)cc1` (stereo not drawn), the INHIBITION is reported as -39.1%.

Turning to `Cc1ccc(OCCCC(=O)Nc2nonc2C)cc1C`, the INHIBITION is given as 86.1%.

Take `Cc1[nH]c(=O)[nH]c(=O)c1CN1CCCC(CCc2ccc(F)cc2F)C1` (stereo not drawn): the INHIBITION is given as -13.5%.

On to `CN(C)CCNC(=O)c1ccc(OC2CCN(CC3CC3)CC2)c(Cl)c1`, for which the INHIBITION was -73.6%.

In the case of `CC(=O)c1c(C)nn(S(=O)(=O)c2ccccc2)c1C`, the INHIBITION is given as 49.3%.

Regarding `CC(NC(=O)CN1C=Nc2ccccc2S1(=O)=O)c1ccccc1` (stereo not drawn), the INHIBITION was determined as -18.5%.

For `CCCn1cc(CN2CCCC2c2cccc(-n3ccnc3)n2)cn1` (stereo not drawn), the INHIBITION came to 15.9%.

Consider `Cc1cnn(CC2CCCN2C(=O)Cn2nc(C)c(Cl)c2C)c1` (stereo not drawn), for which the INHIBITION worked out at -41.5%.

As for `CC(Cn1ccnc1)NC(=O)N(C)Cc1ccsc1` (stereo not drawn), the INHIBITION came out at 57.4%.

Regarding `CCOCCN1CCN(CC(=O)N2CCCC2)CC1CC` (stereo not drawn), the INHIBITION is 31.9%.

`Cn1cc(C(NCc2ccc(F)cc2)c2cccc(F)c2)cn1` (stereo not drawn): the INHIBITION is on record as 15%.

As to `CCNCc1ccc(OCc2ccc3c(c2)OCCO3)cc1`, the INHIBITION was 67.3%.

On to `CN1C[C@@H](c2cccc(F)c2)[C@H]2[C@H]1CCCCCN2C(=O)C1CC1`, for which the INHIBITION is 12.2535%.

As to `COc1ccc(CNC(=O)NCCc2nc(C)c(C)s2)cn1`, the INHIBITION was 31.2%.

In the case of `c1cncc(N2CCOCC3(CN(Cc4cccs4)CCO3)C2)c1` (stereo not drawn), the INHIBITION is given as 53.2%.

For the compound `O=C(c1cc(C2CCCCC2)no1)N1C[C@H]2CC(O)C[C@H]2C1` (stereo partly drawn), the INHIBITION is -15.1%.

In the case of `CC(O)CNCc1c(C(C)C)nn(C)c1N1CCOCC1` (stereo not drawn), the INHIBITION is 3.8%.

Regarding `Cn1nnc2cc(C(=O)N3CCC(Nc4cccnn4)CC3)ccc21`, the INHIBITION was 10%.

As to `N#Cc1cccc(CN2C[C@H](OCC3CCOCC3)[C@H]3COC[C@H]32)c1`, the INHIBITION came out at 19.5%.

With `Cc1[nH]c2ccccc2c1-c1ccnc(NCCN2CCOCC2)n1`, the INHIBITION came out at 62.2%.

Consider `Cc1ccc(CN2C[C@@H]3COC[C@H](C(=O)N4CCCCO4)[C@@H]3C2)o1`, for which the INHIBITION came out at 14.8%.

Take `CCN1CC[C@@]2(C(=O)N3CCOCC3)CCN(S(=O)(=O)CC)CC[C@@H]12`: the INHIBITION was 17.4%.

On to `Cc1cc(C)cc(OCCN(C)Cc2ccc(S(=O)(=O)N(C)C)o2)c1`, for which the INHIBITION amounted to 7.39%.

With `CC(C)c1nnc(CN2CCCC(c3cc(C(N)=O)[nH]n3)C2)o1` (stereo not drawn), the INHIBITION is recorded as 33.7%.

With `CC(Nc1ccc(C(F)(F)F)cc1C#N)c1cccc(S(N)(=O)=O)c1` (stereo not drawn), the INHIBITION amounted to 28.6%.

For the compound `Cn1cnc2c1C(COCC1CCOCC1)CN(C1CCOCC1)C2` (stereo not drawn), the INHIBITION is given as -0.569%.

Regarding `CC(C)CNC(=O)CNC(=O)NC(c1nccs1)C1CC1` (stereo not drawn), the INHIBITION was 8.59%.

For the compound `COc1ccccc1OCCCN(C)c1cc(C)nc(N)n1`, the INHIBITION is recorded as 61.2%.

As to `O=C(NC[C@H]1OC[C@@H](NCc2cccs2)[C@@H]1O)N1CCOCC1`, the INHIBITION came out at -0.371%.

For the compound `CN(Cc1noc(C2CC2)n1)C1CCN(CCn2cccn2)C1` (stereo not drawn), the INHIBITION is -45.6%.
